{
  "source": "PubChem BioAssay (EPA / NIEHS)",
  "note": "Inconclusive results are not listed. Activity calls are given as the source filed them. The calls were made as follows: active = hit-call score of the fitted dose curve at least 0.9, where 1 is the maximum; inconclusive = response in the unintended direction; inactive = score below 0.9.",
  "data": [
    {"molecular_target": "Nucleoli Translocation, AR (gene 367) (UniProt P10275)", "sequence (P10275 whole entry, looked up, the tested form may be a part)": "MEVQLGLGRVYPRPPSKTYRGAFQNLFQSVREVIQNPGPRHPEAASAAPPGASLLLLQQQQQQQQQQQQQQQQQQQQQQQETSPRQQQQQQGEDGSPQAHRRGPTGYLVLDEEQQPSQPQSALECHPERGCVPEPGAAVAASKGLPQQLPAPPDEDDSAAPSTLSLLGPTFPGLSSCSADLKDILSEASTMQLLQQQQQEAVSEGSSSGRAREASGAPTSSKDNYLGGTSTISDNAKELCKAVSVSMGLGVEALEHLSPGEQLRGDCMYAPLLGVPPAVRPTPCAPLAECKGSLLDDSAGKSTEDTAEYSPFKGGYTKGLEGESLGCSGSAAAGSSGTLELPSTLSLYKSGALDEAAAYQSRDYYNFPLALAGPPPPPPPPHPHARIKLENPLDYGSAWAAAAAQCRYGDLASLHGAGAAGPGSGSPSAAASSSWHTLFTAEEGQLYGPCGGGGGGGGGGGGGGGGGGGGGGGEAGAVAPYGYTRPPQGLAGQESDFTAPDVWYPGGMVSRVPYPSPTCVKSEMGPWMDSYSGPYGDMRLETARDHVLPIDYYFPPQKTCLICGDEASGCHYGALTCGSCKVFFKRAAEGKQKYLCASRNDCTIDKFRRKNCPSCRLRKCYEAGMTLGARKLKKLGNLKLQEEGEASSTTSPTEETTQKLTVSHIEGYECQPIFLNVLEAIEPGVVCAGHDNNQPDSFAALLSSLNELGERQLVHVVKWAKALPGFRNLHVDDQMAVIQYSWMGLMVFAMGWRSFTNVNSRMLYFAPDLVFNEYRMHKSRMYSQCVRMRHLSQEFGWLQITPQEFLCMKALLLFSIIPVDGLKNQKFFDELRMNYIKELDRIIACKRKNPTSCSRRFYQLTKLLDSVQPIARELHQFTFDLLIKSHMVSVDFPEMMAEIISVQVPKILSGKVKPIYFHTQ", "assay": "UPITT_HCI_U2OS_AR_TIF2_Nucleoli_Agonist: University of Pittsburgh U2OS Androgen Receptor-Transcriptional Intermediary Factor 2 (AR-TIF2) Agonism High Content Imaging Assay for Nucleoli Translocation (AID 2283998)", "description": "UPITT_AR_TIF2_PPIB is a cell-based, high-content imaging assay that uses U2OS, a human osteosarcoma cell line, expressing a human androgen receptor fused to red fluorescent protein and the coactivator TIF2 fused to green fluorescent protein. UPITT_HCI_U2OS_AR_TIF2_Nucleoli_Agonist is one of four assay components measured from the UPITT_AR_TIF2_PPIB assay. It is designed to make measurements of red fluorescence localized in the nucleolar region of the cell nucleus as detected with high-content fluorescent imaging.Data from the assay component UPITT_HCI_U2OS_AR_TIF2_Nucleoli_Agonist was analyzed into 1 assay endpoint. This assay endpoint, UPITT_HCI_U2OS_AR_TIF2_Nucleoli_Agonist, was analyzed in the positive analysis fitting direction relative to DMSO as the baseline of activity. Using a type of binding reporter, measures of receptor for gain-of-signal activity can be used to understand the binding at the pathway-level as it relates to the gene AR.\nDaughter plates containing 2 uL of 10 mM compounds in DMSO were prepared and replicated from the 384-well Library of Pharmacologically Active Compounds (LOPAC) master plates using the Bravo outfitted with a 384-well transfer head. Aluminum adhesive plate seals were applied with an Abgene Seal-IT 100 (Rochester, NY) plate sealer, and the plates were stored at -20 C in a Matrical MatriMinistore (Spokane, WA) automated compound storage and retrieval system. For screening, LOPAC daughter plates were withdrawn from -20C storage, thawed to ambient temperature, centrifuged 1-2 min at 50 g, and the plate seals were removed before the transfer of 98 uL of serum-free tissue culture medium (SFM) into wells using the BioTek Microflo liquid handler (BioTek, Winooski, VT) to generate a 200 uM intermediate stock concentration of library compounds (2.0% DMSO). The diluted compounds were mixed by repeated aspiration and dispensation using a 384-well P30 dispensing head on the Evolution P3 (EP3) liquid handling platform (PerkinElmer, Waltham, MA) and then 5 uL of diluted compounds was transferred to the wells of assay plates. In the LOPAC screen, compounds were individually tested at a final concentration of 20 uM (0.2% DMSO). After the diluted compounds had been transferred from the daughter plates to the primary HCS assay plates, aluminum adhesive plate seals were applied and the diluted daughter plates were stored frozen at -20C. To confirm active compounds identified in the primary screen, we withdrew the LOPAC daughter plates containing the 200 uM intermediate concentration of library compounds (2.0% DMSO) from -20C storage, thawed them to ambient temperature, centrifuged them for 1-2 min at 50 g, and removed the plate seals. A work list was generated to direct the Multiprobe Janus liquid handling platform (PerkinElmer) to cherry pick 75 uL from the wells of the diluted daughter plates that were flagged active in the primary screen and to reformat these into a 384-well plate hit confirmation daughter plate. Five microliters of primary HCS active compounds was then transferred into triplicate wells of assay plates using a 384-well P30 dispensing head on the Evolution P3 (EP3) liquid handling platform (PerkinElmer). […] Daughter plates containing 2 uL of the serially diluted compounds in DMSO were prepared and replicated from the 384-well serial dilution master plates using the Bravo outfitted with a 384-well transfer head. Aluminum adhesive plate seals were applied and plates were stored at -20C. For testing in the bioassays, daughter plates were withdrawn from -20C storage, thawed to ambient temperature, centrifuged for 1-2 min at 50 g, and the plate seals were removed before the transfer of 38 uL of SFM into wells using the BioTek Microflo liquid handler (BioTek) to generate an intermediate stock concentration of library compounds ranging from 1.95 to 500 uM (5.0% DMSO). […]", "values": [
      {"smiles": "Nc1c(Cl)c(F)nc(OCC(=O)O)c1Cl", "outcome": "inactive"},
      {"smiles": "Cc1cnc(C2=NC(C)(C(C)C)C(=O)N2)c(C(=O)O)c1", "note": "(stereo unspecified)", "outcome": "inactive"},
      {"smiles": "CCCCOCN(C(=O)CCl)c1c(CC)cccc1CC", "outcome": "inactive"},
      {"smiles": "CCCCC(O)(Cn1cncn1)c1ccc(Cl)cc1Cl", "note": "(stereo unspecified)", "AC50": "78.4 µM (active)"},
      {"smiles": "COCc1cnc(C2=NC(C)(C(C)C)C(=O)N2)c(C(=O)O)c1", "note": "(stereo unspecified)", "outcome": "inactive"},
      {"smiles": "CC(C)N1C(=O)N(c2ccccc2)CSC1=NC(C)(C)C", "outcome": "inactive"},
      {"smiles": "COc1ccc(-c2ccccc2)cc1NNC(=O)OC(C)C", "outcome": "inactive"},
      {"smiles": "COP(=S)(OC)SCn1nnc2ccccc2c1=O", "outcome": "inactive"},
      {"smiles": "CC1(C)CCC(=Cc2ccc(Cl)cc2)C1(O)Cn1cncn1", "note": "(stereo unspecified)", "AC50": "9.87 µM (active)"},
      {"smiles": "COC(=O)c1c(C(F)F)nc(C(F)(F)F)c(C2=NCCS2)c1CC(C)C", "outcome": "inactive"},
      {"smiles": "Clc1cccc(C(Cl)(Cl)Cl)n1", "outcome": "inactive"}
    ]}
  ]
}
